Activity calls are given as the source filed them. How the calls were made is not given here.
The molecules below were run against Dual specificity protein kinase CLK1 (Homo sapiens) (UniProt P49759) (assay: ligand-induced CLK1 melting temperature shift – biophysical, recombinant human kinase, DSF (AID 382)). Conditions: Recombinant CLK1, thermal shift (DSF), at 10 µM, protein 2 µM, buffer 10 mM HEPES, pH 7.5, NaCl 150 mM, hits give high values.
Dual specificity protein kinase CLK1 (Homo sapiens), sequence (P49759 whole entry, looked up): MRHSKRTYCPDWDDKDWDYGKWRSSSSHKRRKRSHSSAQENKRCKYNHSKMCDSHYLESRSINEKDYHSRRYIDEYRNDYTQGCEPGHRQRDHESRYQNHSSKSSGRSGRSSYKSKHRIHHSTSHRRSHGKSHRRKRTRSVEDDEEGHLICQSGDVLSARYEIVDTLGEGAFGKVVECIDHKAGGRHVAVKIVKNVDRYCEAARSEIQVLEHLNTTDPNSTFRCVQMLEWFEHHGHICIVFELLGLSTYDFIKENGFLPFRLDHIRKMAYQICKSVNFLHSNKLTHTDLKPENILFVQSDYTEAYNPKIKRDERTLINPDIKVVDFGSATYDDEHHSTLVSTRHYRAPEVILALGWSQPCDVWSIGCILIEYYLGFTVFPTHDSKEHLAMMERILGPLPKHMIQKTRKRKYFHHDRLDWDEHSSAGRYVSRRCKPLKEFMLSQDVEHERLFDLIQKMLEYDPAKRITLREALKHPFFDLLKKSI

Tm shift, active:
Clc1cccc(-c2cnc3ccc(NCCc4ccccn4)nn23)c1 4.83 Celsius
c1csc(-c2cnc3ccc(NCC4CC4)nn23)c1 3.52 Celsius
Clc1ccc(-c2cnn3ccc(NCc4cccnc4)nc23)cc1 4.33 Celsius

Same assay, conditions: Recombinant CLK1, thermal shift (DSF), at 10 µM, protein 2 µM, buffer 10 mM HEPES, pH 7.5, NaCl 150 mM, with 50 µM L-Arg/L-Glu (1:1), hits give high values

Tm shift, active:
CC(C)[C@@H](CO)Nc1ccc2ncc(-c3cccc(F)c3)n2n1 3.9 Celsius
CCC(CO)Nc1ccc2ncc(-c3ccc(OC)nc3)n2n1 (stereo not drawn) 4.5 Celsius
COCCNc1ccc2ncc(-c3cccc(C(N)=O)c3)n2n1 3.9 Celsius
OCC(O)CCO/N=C1/C(c2c(O)[nH]c3ccccc23)=Nc2ccccc21 (stereo not drawn) 7.7 Celsius
CC(=O)c1cccc(-c2cnc3ccc(N[C@H](CO)C(C)C)nn23)c1 6.7 Celsius
CC(=O)Nc1cccc(-c2cnc3ccc(N[C@H](CO)C(C)C)nn23)c1 7.4 Celsius
N#Cc1ccc(-c2cnc3ccc(NC4CCOCC4)nn23)cc1 7.2 Celsius
CNC(=O)c1cc(Oc2ccc(NC(=O)Nc3ccc(C)c(C(F)(F)F)c3)cc2)ccn1 4.9 Celsius
c1cncc(-c2cnc3ccc(NC4CCOCC4)nn23)c1 3.3 Celsius
CCC(CO)Nc1ccc2ncc(-c3cccc(C(C)=O)c3)n2n1 (stereo not drawn) 6.1 Celsius
NS(=O)(=O)c1ccc(Nc2nc(OCC3CCCCC3)c3[nH]cnc3n2)cc1 3.9 Celsius
CC(=O)c1cccc(-c2cnc3ccc(NC4CCOCC4)nn23)c1 5.2 Celsius
CC(=O)Nc1cccc(-c2cnc3ccc(NC4CCOCC4)nn23)c1 8.8 Celsius
N#CCCc1ccc2c(c1)-c1[nH]c3ccc(-n4oo4)cc3c1CC(=O)N2 3.1 Celsius
O=C(c1ccc(Nc2nccc(-c3cc4ccccc4s3)n2)cc1)N1CCC(N2CCCC2)CC1 6.1 Celsius
